Source: PubChem
Gli-Sufu antag = blocks Gli-Sufu signaling in a luciferase reporter; AID 588413; inhibition, % at 5 µM; 340,000 tested, 0.74% active; Sufu-KO-LIGHT fibroblasts, Gli luciferase reporter luminescence;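 active = inhibition above about 55%, limit read from the data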
Shn3 3UTR inh = reduces Shn3 3'UTR luciferase signal in osteoblasts. Clone20 osteoblast Shn3 3'UTR firefly luciferase, 24 h. inhibition, % at 12.5 µM. 360,000 tested, 0.52% active;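 active = mean inhibition of at least 75% with every replicate also reaching 75%; inconclusive = mean inhibition at least 75% but some replicate below; inactive = mean inhibition below 75%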
NR5A2 inv ag = NR5A2 inverse agonism in reporter assay; HEK293T StAR-luciferase reporter, LRH-1 transfected, 24 h; inhibition, % at 3.6 µM; O00482; AID 602396; 360,000 tested, 0.13% active;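 active = inhibition above the mean inhibition of all tested compounds plus 3 SD, cut at about 73% in these data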
SRC3 inh = human NCOA3 inhibition; HEK293 GAL4-SRC3 luciferase reporter, luminescence; inhibition, % at 3.6 µM; 360,000 tested, 0.17% active;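 active = inhibition above a per-campaign cutoff, the mean of all compounds plus 3 SD, cut at about 60% in these data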;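 note: higher means less SRC3-driven luciferase light from the GAL4 reporter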
SRC2 inh = human SRC2 (NCOA2) inhibition; Q15596; HEK293 GAL4-SRC2 luciferase reporter, luminescence; inhibition, % at 9 µM; 370,000 tested, 0.17% active; AID 651957;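 active = inhibition above the mean inhibition of all tested compounds plus 3 SD, set per campaign, cut at about 52% in these data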
SRC1 inh = human NCOA1 inhibition; inhibition, % at 3.6 µM; 360,000 tested, 0.12% active; HEK293 GAL4-SRC1 luciferase reporter, luminescence; Q15788;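 active = inhibition above the campaign mean plus 3 SD, with each screening campaign given its own cutoff, cut at about 60% in these data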
Gli antag conf = confirmation of Gli-SUFU pathway antagonists; 2,500 tested, 40% active; shares compounds with Gli-Sufu antag; AID 602428; Sufu-KO-LIGHT cells, Gli luciferase reporter, luminescence; inhibition, % at 5 µM;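 active = mean inhibition at 5 µM reaching about 45%, limit read from the data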
Gli cytotox = cytotoxic in Gli-SUFU antagonist counter-screen; shares compounds with Gli-Sufu antag; Sufu-KO-LIGHT cells cytotoxicity, ATP luminescence; cytotoxicity, % at 5 µM; 2,500 tested, 32% active; AID 651994;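 active = mean cytotoxicity at 5 µM above about 25%, limit read from the data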;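 note: cells exposed to compound overnight for roughly 16 to 18 hours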
Wnt3a cs = inhibits Wnt3a reporter, counter-screen for Gli-SUFU antagonists. shares compounds with Gli-Sufu antag. Wnt-LIGHT cells, Wnt3a-driven luciferase reporter, luminescence. inhibition, % at 6.25 µM. 2,500 tested, 20% active;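 active = mean inhibition above about 25%, limit read from the data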
A number is an active result; . = inactive; ? = inconclusive; / = not tested or not shown. Hits are enriched below; roughly 1.1% of the tested compounds scored in any of these assays.

SMILES	Gli-Sufu antag	Shn3 3UTR inh	NR5A2 inv ag	SRC3 inh	SRC2 inh	SRC1 inh	Gli antag conf	Gli cytotox	Wnt3a cs
C=CCn1c(=N)n(CC(O)COc2ccccc2OC)c2ccccc21 (stereo unspecified)	.	.	.	.	.	.	/	/	/
CC1(C)CC(=O)c2c(O)cc(OCC(=O)Nc3ccc(S(N)(=O)=O)cc3)cc2O1	.	.	.	.	.	.	/	/	/
COc1ccc(-c2nc(N)ncc2-c2csc(C)n2)c(O)c1	99.0	.	.	.	.	.	.	.	.
COc1ccc(NS(=O)(=O)c2ccc3c(c2)OCCO3)cc1OC	66	.	.	.	.	.	60	29	30
Clc1ccccc1CN(Cc1ccccc1)c1ncnc2nc[nH]c12	.	.	.	.	.	.	/	/	/
CC1=NCCN1S(=O)(=O)c1cc(Cl)ccc1Cl	55.8	.	.	.	.	.	.	.	.
CCC(CC)COC(=O)C1=C(C)NC(=O)NC1c1cccc([N+](=O)[O-])c1 (stereo unspecified)	62	.	.	.	.	.	.	.	.
CN(C)c1ccc(N/C(N)=N/c2nc(C(F)(F)F)cc(C(F)(F)F)n2)cc1	.	.	.	.	.	.	.	.	.
CC(C)NC(=O)c1ccccc1NC(=O)C1CCCO1 (stereo unspecified)	59	.	.	.	.	.	.	.	.
CC(C)(C)c1ccc(S(=O)(=O)N2CCCC(C(=O)NCc3ccco3)C2)cc1 (stereo unspecified)	/	/	/	/	.	/	/	/	/
Cc1[nH]c(C)c(S(=O)(=O)NCc2ccccc2Cl)c1C(=O)N1CCCC1	58	.	.	.	.	.	.	.	.
CCCCn1c(=O)[nH]c(=O)c2c1nc(CN(C)Cc1cccc(OC)c1OC)n2CCC	63.3	.	.	.	.	.	.	.	.
COc1cc(C2C(C#N)=C(N)Oc3cc4c(cc32)OCO4)cc(OC)c1OC (stereo unspecified)	58	.	.	.	.	.	56	51	.
CN1C(=O)c2cc(NC(=O)c3ccc(F)cc3)ccc2OC[C@H]2O[C@H](CC(=O)NC3CCC3)CC[C@H]21	/	/	/	/	.	/	/	/	/
Cc1c(C(=O)N/N=C/c2ccc(Cl)cc2)[nH]c2ccc(Cl)cc12	.	.	.	.	.	.	54.5	57.7	.
COc1cc(C2C3=C(COC3=O)Oc3cc4c(cc32)OCO4)cc(OC)c1O (stereo unspecified)	.	.	.	.	.	.	67	64	.
O=C(Nc1ccc(Cl)c(C(F)(F)F)c1)c1ccncc1	.	.	.	.	.	.	/	/	/
COC(=O)[C@]12C[C@H](CC(=O)NCCCN3CCCC3=O)C(=O)N(Cc3ccco3)C1=C[C@H](C1CCCC1)O[C@@H]2C	/	/	/	/	.	/	/	/	/
CC(C)CN1CN2Cc3ccccc3C2CS1(=O)=O (stereo unspecified)	/	/	/	/	.	/	/	/	/
COc1ccc(/C=N/NC(=O)CCSc2nc3ccccc3s2)cc1OC	.	.	.	.	.	.	/	/	/
C[C@@H]1CCN(C2CC2)S(=O)(=O)c2ccc(N3CC[C@H](O)C3)cc2O1	/	/	/	/	.	/	/	/	/
O=C(CCc1ccccc1)c1ccc2c(c1)OCCCO2	.	.	.	.	.	.	/	/	/
CSCCCNC(=O)c1oc(=O)c2ccccc2c1-c1ccc(C)cc1	/	/	/	/	.	/	/	/	/
Cc1sc2ncnc(N/N=C/c3cccc(O)c3)c2c1C	.	.	.	.	.	.	/	/	/
O=C(c1cccc(S(=O)(=O)N2CCN(c3ccccc3)CC2)c1)N1CCCC(C(F)(F)F)C1 (stereo unspecified)	.	?	.	.	.	.	57	.	.
SMILES	Gli-Sufu antag	Shn3 3UTR inh	NR5A2 inv ag	SRC3 inh	SRC2 inh	SRC1 inh	Gli antag conf	Gli cytotox	Wnt3a cs
Cc1ccc(OCC(=O)c2cc(C)n(-c3ccccc3)c2C)c([N+](=O)[O-])n1	70	.	.	.	78	.	74	.	87
Cc1cc(C(=O)CSc2nc3ccccc3c(=O)n2C)c(C)n1Cc1ccc2c(c1)OCO2	73.3	.	.	.	.	.	77.8	37.9	48.8
CCCCOC(=O)C1=C(C)NC(=O)NC1c1cccc([N+](=O)[O-])c1 (stereo unspecified)	.	.	.	.	.	.	/	/	/
Cc1cc(C(=O)COc2cccnc2[N+](=O)[O-])c(C)n1Cc1cccs1	71	.	.	.	.	.	.	.	49
O=C(c1cccc(S(=O)(=O)N2CCCc3ccccc32)c1)N1CCN(c2ccccc2)CC1	.	.	.	.	.	.	.	.	.
COC(=O)[C@]12C[C@H](CC(=O)NCCc3ccccc3OC)C(=O)N(Cc3cccc4ccccc34)C1=C[C@H](C1CCCC1)O[C@@H]2C	/	/	/	/	.	/	/	/	/
COc1cccc(N2CCN(CC(=O)NCc3cccc(OC)c3OC)CC2)c1	/	/	/	/	.	/	/	/	/
CCOC(=O)[C@]12CCCCC/C=C\1N(Cc1ccc(OC)cc1)C(=O)[C@H]2CC(=O)NCCCOC	/	/	/	/	.	/	/	/	/
Cc1onc(-c2ccccc2Cl)c1C(=O)N1CCCCCC1	59	.	.	.	.	.	.	.	.
COc1ccc(CC2C(=O)NC(C)C(=O)N(C)C3Cc4ccc(cc4)Oc4cc(ccc4O)CC(C(=O)NC(C)C(=O)NC(C)C(=O)N2C)N(C)C3=O)cc1 (stereo unspecified)	91.4	95.0	97.8	93.8	76.1	93.5	95.9	89.7	103.9
O=C(O)c1ccc(/C=C(\c2nc3ccccc3[nH]2)c2nc3ccccc3s2)cc1	.	.	.	.	.	.	/	/	/
Cc1cc(C)n(CCC(=O)N/N=C/c2ccc(O)cc2)n1	.	.	.	.	.	.	/	/	/
O=C(CN1CCOCC1)NCc1cc([N+](=O)[O-])ccc1O	55.1	.	.	.	.	.	.	.	.
CC(C)C(=O)N1CCN(c2ccccc2NC(=O)COc2ccccc2)CC1	.	.	.	.	.	.	.	.	.
O=C(O)CN1C(=O)/C(=C2\C(=O)N(Cc3ccccc3Cl)c3ccccc32)SC1=S	57	.	.	.	.	.	.	.	.
Cc1ccc(C(C)C)c(OCc2ccc(C(=O)N/N=C/c3ccc(C(=O)O)cc3)cc2)c1	.	.	.	.	.	.	/	/	/
CC(CCc1ccccc1)NC(=O)C1CCC1 (stereo unspecified)	.	.	.	.	.	.	/	/	/
Cc1ccccc1CS(=O)(=O)Cc1ccc(C(=O)NCc2ccco2)o1	.	.	.	.	.	.	.	.	.
Cc1cccc(NC(=O)Cn2nnc(-c3ccccc3F)n2)c1C	/	/	/	/	.	/	/	/	/
CCCc1cc(=O)[nH]c(SCC(=O)NC2CC2)n1	.	.	.	.	.	.	.	.	.
O=C(CN1C(=O)c2ccccc2S1(=O)=O)NCc1ccccc1Cl	.	.	.	.	.	.	/	/	/
COC1OC(COC(=O)c2ccccc2)C(OC(=O)c2ccccc2)C1OC(=O)c1ccccc1 (stereo unspecified)	.	.	.	.	.	.	/	/	/
COC(=O)[C@H](C(C)C)N(Cc1cn(Cc2ccc(C)cc2)nn1)S(=O)(=O)c1ccc(F)cc1Br	/	/	/	/	.	/	/	/	/
